Some test systems named below: NCI-H23 lung; NCI-H226 lung; NCI-H322M lung; HOP-62 NSCLC; NCI-H460 lung; HOP-92 NSCLC; NCI-H522 lung; A549/ATCC NSCLC; 786-0 renal; COLO 205 colon; DU-145 prostate; K-562 leukemia; MALME-3M melanoma; MDA-MB-231 breast; RXF 393 renal; SF-268 CNS; SF-295 CNS; SF-539 CNS; UACC-257 melanoma; M14 melanoma.
Experiment in all cases: NCI-60 one-dose screen, 48 h (100 = growth as untreated, 0 = no growth, -100 = all killed)
Common to all, as to conditions: 10 µM unless noted

About 83,000 compounds went through this panel and 20% of them were active in at least one assay; those are over-represented in the sample as a whole.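 For each line, cells grew in 96-well plates with the test compound present at a single concentration for 48 hours.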 A number with no mark means an inactive call. Active and inactive are the calls of the source. The calls were made as follows: active = growth percent below 10; inactive = the rest.

Regarding `CCCCCCCCCCCCCCCC[N+]1(C)CCCC1c1cccnc1` (centres undefined), the growth was 25.3% with NCI-H23 lung; 41.4% in the experiment on NCI-H226 lung; 88.7% with NCI-H322M lung; 53.7% in the experiment with HOP-62 NSCLC; 23.6% in the experiment with NCI-H460 lung; 5.98% (active) in the experiment with HOP-92 NSCLC. The growth with NCI-H522 lung is 41.2%; in the experiment on A549/ATCC NSCLC, 41.8%; with 786-0 renal, 52.7%; in the experiment with COLO 205 colon, -21.7% (active); in the experiment on DU-145 prostate it was 52.1%; in the experiment with K-562 leukemia, 36.3%. In addition, the growth in the experiment on MALME-3M melanoma was 64.7%; in the experiment with MDA-MB-231 breast it was 30.8%; in the experiment on RXF 393 renal, 45.3%; with SF-268 CNS, 29.6%; in the experiment with SF-295 CNS, 42.2%; in the experiment with SF-539 CNS it was 33.3%. Moreover, the figures for the growth in the experiment with UACC-257 melanoma and with M14 melanoma were 75.9% and 17.9%, respectively.
In the case of `Cc1cc(Br)c2nsnc2c1[N+](=O)[O-]`, the growth in the experiment with NCI-H23 lung was -6.95% (active); with NCI-H226 lung it was 44.4%; with NCI-H322M lung, 88.2%; with HOP-62 NSCLC it was 55.6%; with NCI-H460 lung it was 2% (active); in the experiment on HOP-92 NSCLC it was 62.5%. Moreover, the growth with NCI-H522 lung was -40% (active); with A549/ATCC NSCLC, 54.4%; with 786-0 renal, 17.8%; in the experiment with COLO 205 colon, 0.766% (active); in the experiment on DU-145 prostate, 18.9%; in the experiment on K-562 leukemia it was 22.7%. Also, the growth in the experiment on MALME-3M melanoma was 82.4%; in the experiment on MDA-MB-231 breast, 30%; in the experiment with RXF 393 renal it was 48.2%; in the experiment on SF-268 CNS, 32.3%; with SF-295 CNS, 33.8%; with SF-539 CNS, 9.73% (active). For the same compound, the growth is 66.9% in the experiment with UACC-257 melanoma and 3.57% (active) in the experiment on M14 melanoma.
As to `CN(C)CCN(C)CC(C)(C)C(=O)/C=C/c1ccc(Cl)c(Cl)c1`, the growth with NCI-H23 lung is -83.2% [100 µM] (active); in the experiment with NCI-H226 lung, -64.1% [100 µM] (active); with NCI-H322M lung it was -98.4% [100 µM] (active); in the experiment with HOP-62 NSCLC, -92.9% [100 µM] (active); in the experiment on NCI-H460 lung, -72.8% [100 µM] (active); with HOP-92 NSCLC, -89.4% [100 µM] (active). The growth is -89.5% [100 µM] (active) in the experiment on NCI-H522 lung; -82% [100 µM] (active) in the experiment on A549/ATCC NSCLC; -93.6% [100 µM] (active) in the experiment with 786-0 renal; -90.3% [100 µM] (active) with COLO 205 colon; -99.2% [100 µM] (active) in the experiment with DU-145 prostate; -21.1% [100 µM] (active) in the experiment with K-562 leukemia. Moreover, the growth in the experiment with MALME-3M melanoma is -95.5% [100 µM] (active); in the experiment on MDA-MB-231 breast, -98% [100 µM] (active); with RXF 393 renal, -95.1% [100 µM] (active); with SF-268 CNS, -54.8% [100 µM] (active); in the experiment on SF-295 CNS it was -97.9% [100 µM] (active); in the experiment on SF-539 CNS, -99.3% [100 µM] (active). The growth in the experiment with UACC-257 melanoma was -90.4% [100 µM] (active); with M14 melanoma it was -92% [100 µM] (active).
Consider `Cc1ccc2c(c1)sc(-c1ccc(N(C)C)cc1)[n+]2C`, for which the growth is 12.2% in the experiment with NCI-H23 lung; 17.8% in the experiment with NCI-H226 lung; 12.7% in the experiment on NCI-H322M lung; 1.81% (active) in the experiment with HOP-62 NSCLC; -25.7% (active) in the experiment on NCI-H460 lung; -38.6% (active) in the experiment on HOP-92 NSCLC. Further, the growth with NCI-H522 lung was 8.21% (active); with A549/ATCC NSCLC, 26.6%; with 786-0 renal, 7.31% (active); in the experiment on COLO 205 colon it was -83% (active); in the experiment with DU-145 prostate it was 20.4%; in the experiment with K-562 leukemia, -21.7% (active). Also, the growth in the experiment on MALME-3M melanoma was 0.435% (active); in the experiment on MDA-MB-231 breast, 2.82% (active); with RXF 393 renal it was 39.7%; with SF-268 CNS, 18.5%; in the experiment with SF-295 CNS, -5.75% (active); in the experiment on SF-539 CNS, 12.5%. The growth in the experiment with UACC-257 melanoma was 4.53% (active).
With `NCCCN(CCCN)CCCNCc1c2ccccc2c(CNCCCN(CCCN)CCCN)c2ccccc12`, the growth is 92.2% with NCI-H23 lung; 87.2% in the experiment with NCI-H226 lung; 84.4% with NCI-H322M lung; 87.2% with HOP-62 NSCLC; 93.9% in the experiment with NCI-H460 lung; 95.9% in the experiment with HOP-92 NSCLC. Moreover, the growth in the experiment on NCI-H522 lung was 89.7%; in the experiment on A549/ATCC NSCLC, 95.2%; in the experiment with 786-0 renal, 99.1%; in the experiment on COLO 205 colon it was 95.9%; in the experiment with DU-145 prostate, 100%; in the experiment with K-562 leukemia it was 83.3%. The growth in the experiment on MALME-3M melanoma is 51.7%; in the experiment with MDA-MB-231 breast, 102%; in the experiment with RXF 393 renal, 98.4%; in the experiment with SF-268 CNS, 88.7%; in the experiment with SF-295 CNS it was 100%; with SF-539 CNS, 91.8%. Moreover, the figures for the growth in the experiment with UACC-257 melanoma and in the experiment with M14 melanoma were 93.2% and 98.8%, respectively.
On to `COC1=CC(=O)c2c(O)c3c(c(O)c2C1=O)CC(C)(O)OC3` (centres undefined), for which the growth was -27% (active) in the experiment on NCI-H23 lung; 90.1% in the experiment with NCI-H226 lung; 5.37% (active) in the experiment on NCI-H322M lung; 9.06% (active) in the experiment on HOP-62 NSCLC; 4.74% (active) in the experiment with NCI-H460 lung; -16.4% (active) with HOP-92 NSCLC. The growth is 14.7% in the experiment on NCI-H522 lung; 2.13% (active) with A549/ATCC NSCLC; 34% in the experiment with 786-0 renal; -61.7% (active) with COLO 205 colon; 12.7% in the experiment with DU-145 prostate; 13.4% in the experiment on K-562 leukemia. The growth was -96.6% (active) in the experiment with MALME-3M melanoma; 28.3% in the experiment with MDA-MB-231 breast; 11.1% in the experiment on RXF 393 renal; 18.3% with SF-268 CNS; 5.39% (active) with SF-295 CNS; -2.19% (active) in the experiment with SF-539 CNS. The growth was 5.54% (active) in the experiment on UACC-257 melanoma and -52.4% (active) with M14 melanoma.
Regarding `[Cl-].[Rh+3].c1ccc(-c2ccnc3c2ccc2c(-c4ccccc4)ccnc23)cc1.c1ccc(-c2ccnc3c2ccc2c(-c4ccccc4)ccnc23)cc1.c1ccc(-c2ccnc3c2ccc2c(-c4ccccc4)ccnc23)cc1`, the growth in the experiment with NCI-H23 lung was 86.6%; in the experiment with NCI-H226 lung, 107%; in the experiment on NCI-H322M lung, 105%; in the experiment on HOP-62 NSCLC, 92%; with NCI-H460 lung it was 92.4%; with HOP-92 NSCLC, 80.9%. The growth in the experiment with NCI-H522 lung is 42.1%; in the experiment with A549/ATCC NSCLC, -0.367% (active); in the experiment with 786-0 renal, 84.8%; with COLO 205 colon it was 64.6%; in the experiment on DU-145 prostate, 126%; in the experiment with K-562 leukemia it was 34.7%. Moreover, the growth in the experiment on MALME-3M melanoma was 94.3%; in the experiment on MDA-MB-231 breast it was 93.6%; in the experiment on RXF 393 renal it was 22.1%; with SF-268 CNS it was 95%; in the experiment with SF-295 CNS it was 69.5%; with SF-539 CNS, -5.79% (active). In addition, the growth in the experiment on UACC-257 melanoma is 63.6%; in the experiment on M14 melanoma, 45.7%.

Source of the values: PubChem BioAssay (NCI).
